Assay outcomes from PubChem.
D2 ag-1 – activates the human D2 dopamine receptor | actives 0.53% (n = 340,000) | activation, % at 2 µM | P14416 | HEK293 T-REx D2 cells, calcium flux agonist mode;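 active means activation over 3 SD above normal in the single-dose calcium agonist read, cut at about 30% in these data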; further: 0% is about no effect
Target sequence (P14416 whole entry, looked up): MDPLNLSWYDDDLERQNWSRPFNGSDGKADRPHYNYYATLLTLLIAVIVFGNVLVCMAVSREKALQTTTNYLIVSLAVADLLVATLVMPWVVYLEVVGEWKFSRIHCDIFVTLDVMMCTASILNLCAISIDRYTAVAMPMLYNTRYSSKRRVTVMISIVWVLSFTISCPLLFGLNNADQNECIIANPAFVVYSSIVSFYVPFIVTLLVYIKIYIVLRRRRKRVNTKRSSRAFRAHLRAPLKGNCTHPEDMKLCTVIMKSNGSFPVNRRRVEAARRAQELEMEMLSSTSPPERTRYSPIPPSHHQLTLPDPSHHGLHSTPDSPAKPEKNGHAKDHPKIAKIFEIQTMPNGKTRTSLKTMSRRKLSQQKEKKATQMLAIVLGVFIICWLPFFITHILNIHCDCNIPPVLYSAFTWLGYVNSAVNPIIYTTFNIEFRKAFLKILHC
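In this primary screen, compounds producing a positive calcium signal within 180 s of addition to tetracycline-induced, force-coupled HEK293 Trex D2 cells are flagged; cells are dye-loaded with a no-wash calcium kit beforehand.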
D2 PAM-1 – human D2 receptor positive allosteric modulation. DiscoveRx D2 beta-arrestin cells, luminescence, 90 min; 100% = 57 uM dopamine signal. actives 0.23% (n = 360,000). P14416. potentiation, % (concentration not given with the values); in the data active means potentiation above about 50%; inconclusive means mostly about 30% to 49%
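PathHunter beta-arrestin assay in DiscoveRx D2 cells. Compounds were added with an EC20 of dopamine (50 nM final) for 90 min at 37 deg C. Luminescence was read 1 h after detection reagent, with 57 uM dopamine as the EC100 control.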
D2 ag-2 – activates the human D2 dopamine receptor; DiscoveRx PathHunter D2 beta-arrestin, luminescence, 90 min; 100% = 57 uM dopamine signal; actives 0.084% (n = 360,000); activation, % (test concentration not listed); in the data active means activation above about 40%; inconclusive means between about 15% and that limit
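Agonist mode: compounds alone added to overnight-plated D2 PathHunter cells for 90 min at 37 C, with 57 uM final dopamine (EC100) defining full response. Beta-arrestin recruitment detected by chemiluminescent reagent, read after 1 h at ambient temperature.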
D2 PAM-2 – D2 dopamine receptor (human) potentiation; potentiation, % at 10 µM; AID 485347; P14416; actives 0.34% (n = 340,000); HEK293 T-REx D2, calcium flux, EC20 dopamine potentiation;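 active means potentiation over 3 SD above the plate norm, cut at about 30% in these data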; further: 0% is about no effect
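Cells plated with tetracycline inducer and held overnight at 30 C; calcium dye loaded 30–90 min at room temperature; baseline taken, compound added and read 180 s; EC20 dopamine then added and read 180 s.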
D2 antagonist – antagonizes the human D2 dopamine receptor. P14416. HEK293 TREx D2 cells, calcium flux, dopamine EC80. inhibition, % at 10 µM. actives 2% (n = 340,000); in the data active means inhibition above about 30%; inactive means below that, where a call was filed; further: 0% is about no effect
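Measurement of antagonist activity uses fluorescent calcium dye in inducible HEK293 T-REx D2 cells: 10 s baseline, compound addition with 180 s read, EC80 dopamine addition with a further 180 s read.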
Starred values were filed as active, the others as inactive; ? = inconclusive; / = no result given; ! = not active in a repeat. Only some compounds are listed: those with a hit (about 2.4% of all), similar ones and a draw of the others.

SMILES	D2 ag-1	D2 PAM-1	D2 ag-2	D2 PAM-2	D2 antagonist
CCN(CC)S(=O)(=O)c1ccc(NC2CCN(Cc3ccccc3)CC2)nc1	-0.2	-7.0	-1.0	16.6	36.3*
COc1cccc2c1OC1(C)CC2/C(=C(\C)O)C(=O)N1 (stereo not given)	0.1	-6.2	-0.7	8.2	51.3*
Cc1cc(SCC(=O)N/N=C/c2ccc(O)c(O)c2O)c(C)cc1Br	-0.6	56.8*	?	-2.5	-13.9
Cc1nc2c(c(C)c1CCC(=O)N1CCN(c3ccccc3)CC1)c(=O)n(C)c(=O)n2C	5.7	/	/	-1.8	/
CCCCNC(=O)NS(=O)(=O)c1ccc(C)cc1	0.6	-6.0	-4.4	19.6	33.2*
COc1ccc(-c2cc(C3CCN(Cc4cccc(C(F)(F)F)c4)CC3)[nH]n2)cc1	-1.0	-12.7	3.9	-23.1	59.2*
CCN1CCCC1CNC(=O)c1csc2c1CCCC2 (stereo not given)	-2.5	-29.0	-1.6	-17.8	86.5*
CCN(CC)Cc1ccccc1CNC(=O)c1cccc(S(=O)(=O)Nc2ccc3c(c2)OCO3)c1	0.6	-2.4	-0.3	-35.9	74.5*
Nc1ccc(S(=O)(=O)c2cc(O)c3ccccc3c2O)cc1	/	51.3*	?	/	/
COc1cccc2cc(C(C)OC(=O)Nc3ccc(C)cc3)oc12 (stereo not given)	0.7	-20.9	2.8	-7.8	32.2*
CCOc1ccc(NC(=O)c2ccc3nc(C(C)C)oc3c2)cc1	/	/	/	-3.8	/
Cc1nc2c3ccccc3nc(NNC(=O)CCC(=O)N3CCN(c4ccccc4)CC3)n2n1	30.9*!	-2.6	3.4	0.6	27.4
COc1ccc(Cl)cc1NC(=O)Cn1c(=O)n2nc(-c3ccccc3)nc2c2ccccc21	0.5	/	/	1.8	/
Cc1c(NC(=O)COc2ccc3ccccc3c2)c(=O)n(-c2ccccc2)n1C	-0.4	-3.1	-3.4	34.7*	7.4
C=CCc1cccc(/C=N/NC(=O)C(C)Nc2cccc(C)c2)c1O (stereo not given)	0.0	-11.7	-4.2	-8.7	31.0*
Cc1cc(Nc2ccccc2)c2c([N+](=O)[O-])cc(C)c(C)c2n1	-0.7	18.4	-1.3	39.5*	-14.4
NC(N)=NCCCC(NC(=O)c1ccccc1)C(=O)Nc1ccc2ccccc2c1 (stereo not given)	0.5	-32.3	-2.8	-15.6	53.7*
O=[N+]([O-])c1ccccc1-c1ccc(CN2CCN(c3ccccc3)CC2)o1	22.8	-18.0	?	-21.5	52.3*
CC1CCN(Cc2c(C(=O)N/N=C/c3cccc(Cl)c3)nnn2-c2nonc2N)CC1	0.2	-12.8	1.0	37.5*	-8.0
O=C(Nc1ccccc1)NC1CCN(Cc2c(F)cccc2Cl)CC1	-0.5	-22.2	1.7	-21.4	-13.1
CCOc1ccc(/C=N/n2c(-c3ccccc3)n[nH]c2=S)cc1	-1.8	-0.8	?	-8.4	41.2*
CCOC(=O)C1CCCN(S(=O)(=O)c2cc(-c3onc(C)c3C)ccc2OC)C1 (stereo not given)	-0.5	/	/	2.9	/
COc1ccc(NC(=O)CCn2cnnn2)cc1	0.1	/	/	5.4	/
O=c1c2oc3ccccc3c2n(Cc2cccc(F)c2)c(=O)n1Cc1ccco1	-0.4	/	/	1.8	/
CCOc1cc(C=NN2CCCCCC2)ccc1O	/	51.4*	2.9	/	/
SMILES	D2 ag-1	D2 PAM-1	D2 ag-2	D2 PAM-2	D2 antagonist
COc1ccc(-c2nn(-c3ccccc3)cc2C(=O)Nc2ccc(C(=O)O)cc2)cc1	0.2	7.1	3.9	1.9	7.1
COc1ccccc1C(=O)N1CCC(c2noc(-c3ccc(S(=O)(=O)N4CCCC4)cc3)n2)CC1	0.8	/	/	5.0	/
CC(=C/c1ccccc1)/C=N/NC(=O)c1ccc2nc[nH]c2c1	0.6	-24.3	-1.0	-24.6	-5.9
N/C(=N\OC(=O)c1ccc(Cl)c(Cl)c1)c1cccnc1	0.3	116.6*	?	-9.2	-4.4
CCCCn1c(CCC(=O)O)ccc1-c1cccs1	-0.2	-9.5	0.2	-15.7	40.4*
Cc1ccc(C(=O)O/N=C/c2c(N3CCOCC3)n(C)c3ccccc23)cc1	0.4	85.2*	?	-7.9	-7.5
Cc1ccc(CNc2ccc3cc(S(=O)(=O)N4CCCCC4)ccc3n2)cc1	-1.0	/	/	-7.3	/
CC1=CC2=NC(=O)CC(C)(C(=O)N(CC(=O)NC3CCCC3)c3cc(C)cc(C)c3)N2C=C1 (stereo not given)	-0.1	-7.4	0.8	9.6	60.2*
CCc1ccc(OCc2n[nH]c(=S)n2C(C)CCCC(C)C)cc1 (stereo not given)	1.5	0.1	13.5	3.4	47.5*
CNC[C@H](O)c1ccc(O)c(O)c1	4.8	79.3*	62.8*	-18.1	25.0
COc1ccc(C)cc1NC(=O)COc1cc(=O)n(C)c2ccccc12	0.1	/	/	1.2	/
Clc1cccc(OCCCN2CCCC2)c1Cl	0.4	-13.7	-4.8	-22.9	51.6*
COc1cc(C(=O)NC2CCCc3ccccc32)cc(OC)c1C (stereo not given)	-2.6	-4.1	0.5	/	55.3*
Cc1cc(C)cc(NC(=O)C(=O)NCC(c2ccc3c(c2)OCO3)N2CCOCC2)c1 (stereo not given)	-1.8	/	/	1.3	/
Cc1ccc(CNC(=O)c2nn(-c3ccc(Cl)cc3)nc2CO)cc1	-1.3	/	/	/	/
O=C(Cc1c(F)cccc1Cl)NC1CCN(Cc2ccccc2)CC1	/	-52.0	-6.7	/	/
Cc1ccc(CN2CCC(NC(=O)c3ccccc3)CC2)cc1	0.0	-22.2	-0.7	-24.0	89.7*
N#CC[C@H](Cc1ccccc1)N1CCN(Cc2ccccc2)CCC1=O	0.6	-4.0	-0.3	-0.1	11.1
Cc1cccc(C)c1OCC(=O)NNC(=O)CCNC(=O)c1ccc(Br)cc1	-0.3	63.9*	-5.0	0.3	-3.2
Cc1cc(NC(=O)CSc2nc(-c3ccco3)cc(C(F)(F)F)n2)n(-c2ccccc2)n1	0.5	-1.8	-1.5	13.9	6.9
Cn1c(CSCc2ccccc2Cl)nnc1SCC(=O)Nc1nccs1	0.3	-1.6	0.6	10.8	59.7*
Cc1ccc(C)c(N2CCN(S(=O)(=O)c3c(C(=O)N4CCC(C)CC4)c(C)n(C)c3C)CC2)c1	7.4	/	/	1.4	/
O=C(O)c1cc(S(=O)(=O)Nc2cccc(Oc3ccccc3)c2)ccc1Br	-2.3	-3.9	-2.1	38.9*	11.9
CCN(CC)C(=O)Cn1c(=O)n(CCCCCC(=O)NCc2ccc(C)cc2)c(=O)c2sccc21	-0.9	/	/	-3.2	/
CC1CCN(CC2CCN(C(=O)Nc3ccc(Br)cc3F)CC2)CC1	1.9	/	/	3.8	/
Cc1cc(NC(=O)C(C)Sc2nc(-c3cccs3)nc3ccccc23)no1 (stereo not given)	1.1	-9.2	0.5	32.2*	10.3
O=C(Nc1c(C(=O)N2CCCCC2)cnn1-c1ccccc1)c1ccccc1F	0.6	-9.0	-3.4	0.7	-16.2
COc1ccc(CN2CCC(Cc3ccccc3)CC2)cc1OC	-0.2	-28.1	-5.9	-16.7	19.0
CC(C)=N/N=C1/NC(=O)C(CC(=O)Nc2cc(Cl)ccc2C)S1 (stereo not given)	0.0	-36.0	-3.8	-17.7	46.1*
